Screening data deposited in PubChem BioAssay by National Center for Advancing Translational Sciences (NCATS).
A selection: hits, their analogues and other compounds. The true share with any hit is near 1.1%.
a7 integrin act = activators of alpha7 integrin expression for muscular dystrophy | 0.064% of 350,000 active | Potency, µM (titrated, usually from 38.3 µM), without a hit: top-dose activation, usual class: activators | alpha7betagal myoblasts, beta-gal FDG fluorescence, 48 h;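 also: potency is read from the fitted curve at half-maximal effect; 100% = response of the positive control SU9516; nearly all actives have a fitted effect of over 60% in size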
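Alpha7betagal+/- myoblasts (passage 13) were plated 16-24 hr, then exposed to compounds (1:260 dilution of DMSO stock) for 48 hours at 37C. After MPER lysis, β-galactosidase reporter activity was read as FDG fluorescence (ex 480/em 540) after 30 minutes.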
TrxR1 inh = inhibitors of rat thioredoxin reductase 1; O89049; recombinant rTrxR1, NADPH fluorescence consumption, selenite substrate; Potency, µM (series often up to 114 µM), for the others: at the top dose activity change, negative = inhibition, actives largely listed as inhibitors; 1% of 390,000 active; AID 588453; also: potency is read from the fitted curve at half-maximal effect; nearly all actives have a fitted effect of over 65% in size
Target sequence (O89049 whole entry, looked up): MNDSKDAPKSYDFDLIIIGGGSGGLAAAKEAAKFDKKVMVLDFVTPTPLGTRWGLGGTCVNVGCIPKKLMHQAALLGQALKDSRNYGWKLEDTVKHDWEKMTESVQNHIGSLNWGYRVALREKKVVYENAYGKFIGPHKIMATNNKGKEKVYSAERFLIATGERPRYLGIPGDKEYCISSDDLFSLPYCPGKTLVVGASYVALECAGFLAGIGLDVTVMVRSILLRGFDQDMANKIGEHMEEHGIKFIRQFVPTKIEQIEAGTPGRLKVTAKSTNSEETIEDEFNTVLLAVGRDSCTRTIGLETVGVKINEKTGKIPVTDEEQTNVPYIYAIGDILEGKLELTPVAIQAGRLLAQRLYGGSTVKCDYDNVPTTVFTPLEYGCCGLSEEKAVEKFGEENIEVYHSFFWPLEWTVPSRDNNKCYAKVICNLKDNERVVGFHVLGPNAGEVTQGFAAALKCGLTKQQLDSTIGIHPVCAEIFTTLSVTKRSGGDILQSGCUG
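Rat TrxR1 (90 nM in the dispensed reagent) was pre-reduced with 400 uM NADPH for 5 min at room temperature, then incubated with compound for 15 min. After 400 uM selenite was added, NADPH fluorescence (Ex 340/Em 450 nm) was followed for 8 min.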
TrxR1 substrate = is turned over as a substrate by rat TrxR1; O89049; purified TrxR1 substrate turnover, NADPH consumption readout; Potency, µM (titrated, usually from 114 µM), for the others: at the top dose activity change, negative = substrate turnover; 0.01% of 390,000 active; AID 588456; also: potency is read from the fitted curve at half-maximal effect; nearly all actives have a fitted effect of over 50% in size
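Rat TrxR1, dispensed at 90 nM, was prereduced with 400 uM NADPH (final) for 5 min at ~22 deg C, then incubated with compound 15 min before 400 uM selenite. A first-read NADPH fluorescence drop versus no-compound background flagged substrates.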
LDHA inh = inhibitors of human lactate dehydrogenase A; AID 1347041; activity change, % (values are at about 110 or 230 µM); purified LDHA, NADH/diaphorase-resazurin fluorescence; hits give low values; 0.15% of 480,000 active; P00338; in the data active = activity change below about -30%; inconclusive = mostly about -25% to -30%;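 also: plate controls were DMSO wells for no effect and wells without enzyme for full effect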
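LDH5 2 nM; NADH 0.06 mM, pyruvate 0.2 mM; 200 mM Tris pH 7.4, EDTA, Tween-20; 5 min RT. Detection: diaphorase 0.133 mg/mL + resazurin 37 µM, fluorescence ex540/em590 at 0 and 20 min; normalized to enzyme-free and DMSO wells.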
PI4K2A block = PI4K2A (human) kinase inhibition. Q9BTU6. activity change, negative = inhibition, % at 76.9 µM. AID 1346378. purified PI4K2A, ADP-Glo luminescence, 1 h; hits give low values. 0.13% of 420,000 active; in the data active = activity change below about -50%; inconclusive = mostly about -30% to -49%;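 also: -100% = wells without enzyme as full effect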
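Compounds are screened against recombinant PI4K2A using PI as substrate and ATP, the latter dispensed at 300 microM. Reactions run one hour at ambient temperature before ADP-Glo detection; full inhibition defined by wells lacking enzyme.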
GALK inhibitor = blocks human galactokinase activity | P51570 | Purified GALK, Kinase-Glo residual ATP luminescence | Potency, µM (titrated, usually from 57.5 µM), without a hit: at the highest dose activity change, negative = inhibition, hits mostly inhibitors | 0.007% of 270,000 active; also: potency is read from the fitted curve at half-maximal effect
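Compounds were pin-transferred into ATP buffer (35 uM final), then GALK plus galactose (5 nM, 100 uM final) was added. After 1 h at room temperature, Kinase-Glo Plus was added and luminescence read after 10 min.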
Numbers without * were called inactive; ? = inconclusive; nt = no result given; ! = a repeat was not active; [ ] = dose if it differs, or a comment. Unless noted, calls follow the shape of the dose curve; as a rule, active = well fitted curve in the direction sought with a large enough effect; inconclusive = small, poorly fitted or top-dose-only effect, or another doubt; inactive = no such curve, though single readings can be large; an effect the other way counts as inactive or inconclusive. Unless noted, % is scaled to controls: 0 for no effect and ±100 for the full control effect.

SMILES	a7 integrin act	TrxR1 inh	TrxR1 substrate	LDHA inh	PI4K2A block	GALK inhibitor
COC(=O)C1CCN(C2=C(NS(=O)(=O)c3ccc(Cl)cc3)C(=O)c3ccccc3C2=O)CC1	-17%	-18%	-4%	5	-5	-1%
O=C(Nc1cccc2ccccc12)C(C(=O)Nc1cccc2ccccc12)C12CC3CC(CC(C3)C1)C2	nt	nt	nt	-2	nt	nt
CCOc1ccc(C(=O)CC(Sc2ccc(C)cc2)C(=O)O)cc1 (stereo unspecified)	-16%	22%[57.1 µM]	-10%[57.1 µM]	1	-10	1%
COc1cc2c(C#N)c(N3CCCC3)nc(N)c2c(N)n1	22%	-26%[57.1 µM]	16µM*!	17	-55*!	-8%
COC(=O)C1(NC(=O)CCNC(=O)C2CCCC2)CCC(C)CC1 (stereo unspecified)	nt	nt	nt	0	nt	nt
COC(=O)c1cc(N2CCOCC2)ccc1NC(=O)c1cccc(C#N)c1	nt	nt	nt	10	nt	nt
N=C(N)c1ccc(COC2CCCCC2)cc1	nt	nt	nt	6	nt	nt
CCOc1ccccc1NC(=O)Cc1nn(C)c(=O)c2ccccc12	nt	nt	nt	10	nt	nt
O=[N+]([O-])c1cc(Cl)c2cccnc2c1O	-52%	-6%[57.1 µM]	-9%[57.1 µM]	15	-17	-1%
CCOc1ccc(N2C(=O)CC(NCC#N)C2=O)cc1 (stereo unspecified)	20%	22µM*	3%	-8	7	4%
O=C1C=C(Nc2ccc(O)cc2)C(=O)c2ccccc21	-58%	5%	5%	31	-56*	9%
CCOc1ccccc1NC(=O)C(=O)c1c[nH]c2c(CC)cccc12	nt	nt	nt	-36*	nt	nt
CN(C)/[N+]([O-])=N/Oc1ccc([N+](=O)[O-])cc1[N+](=O)[O-]	nt	13µM*	-11%	12	nt	nt
CCc1nc2ccc(C(=O)NCCc3ccc(OC)c(OC)c3)cc2nc1CC	15%	26%[57.1 µM]	1%[57.1 µM]	-1	6	-3%
CC[C@]12c3[nH]c4cc(-c5ccco5)ccc4c3CCN1C(=O)[C@@H](CC(=O)NCCC1=CCCCC1)C[C@@H]2C(=O)N1CCN(C(=O)c2ccco2)CC1	10%	?	28%	1	-53*	nt
O=C1C(Br)C2C3CC4C(CC(Br)C42)C13 (stereo unspecified)	nt	nt	nt	0	nt	nt
O=C(Nc1ccc(C2=NCCN2)cc1)c1ccc(C(=O)Nc2ccc(C3=NCCN3)cc2)c([N+](=O)[O-])c1	5%	3%	-5%	-36*	-3	9%
CC[C@@H](C)[C@H](NC(=O)OC(C)(C)C)c1nnc(S(=O)(=O)Cc2cc(C)ccc2C)o1	-1%	1.1µM*	-3%	-1	60	0%
CCOC(=O)c1cccc(NC(=O)CCc2nc3c(C)nn(-c4ccc(C)cc4)c3n(CC)c2=O)c1	nt	nt	nt	3	nt	nt
COc1ccc(C(C2C(=O)CC(C)(C)CC2=O)C2C(=O)CC(C)(C)CC2=O)cc1CO	15%	8.9µM*	-4%	-7	-7	3%
Cc1cc(C)n(-c2nc3ccccc3nc2N2CCN(S(=O)(=O)c3ccc(C)c(C)c3)CC2)n1	nt	nt	nt	-30*	nt	nt
Cc1cc(=O)[nH]c(SCC(=O)Nc2ccc(Cl)cc2)n1	nt	nt	nt	nt	1	nt
CN1CCC2(CC1)N=C(c1ccc(F)cc1)C(=S)N2C(=O)c1ccccc1	-21%	5µM*	0%	-2	-26	-1%
CCOC(=O)C(C)NC(=O)CNC(=O)c1cc(C)cc(C)c1 (stereo unspecified)	nt	nt	nt	2	nt	nt
COC(=O)C1(NC(=O)c2ccc3c(c2)OCCCO3)CCCCC1	nt	nt	nt	-18	nt	nt
SMILES	a7 integrin act	TrxR1 inh	TrxR1 substrate	LDHA inh	PI4K2A block	GALK inhibitor
O=[N+]([O-])c1c(NCCCO)cc(Sc2ccc(Cl)cc2)c2nonc12	-59%	2.8µM*	-5%	17	-6	-2%
Cc1cc(C)c(NC(=O)COCc2cc(-c3cccs3)on2)c(C)c1	nt	-3%	-7%	-4	-1	nt
CCCCCCc1ccc(C(=O)NNC(=O)c2ccccc2Cl)cc1	nt	nt	nt	1	nt	nt
O=C(OCc1ccc([N+](=O)[O-])cc1)C1(c2cccc(F)c2)CCCC1	nt	nt	nt	0	nt	nt
CC(C)(C)c1ccc(C(=O)NC(Nc2cccc(C(F)(F)F)c2)C(Cl)(Cl)Cl)cc1 (stereo unspecified)	nt	nt	nt	-3	nt	nt
O=C(Nc1ccc(NC(=O)c2ccco2)nc1)c1cccc(F)c1	4%	-2%	-2%	-7	-6	-3%
O=C(Nc1ccccc1)C1=C(c2ccccc2)S(=O)(=O)CCS1(=O)=O	-65%	0.22µM*	-1%	4	?	-2%
COc1cc(CN2c3ccc(Br)cc3C(=O)CS2(=O)=O)cc(OC)c1	nt	?	-5%	nt	nt	nt
